Hit rate of the full screen: of about 1,300 compounds, about 930 (72%) were called active.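 Rule for the calls: active = fitted curve reaches 40% activation signal increase at or below the top valid tested concentration in every replicate test; inconclusive = replicate tests disagree in their calls; inactive = all replicate tests inactive, including effects opposite the expected signal rise.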 The set was probably picked from earlier hits. The list is a sample of the results. Measured potencies and affinities stand elsewhere.
Assay: suppression of miR-122 activity, Renilla luciferase sensor – cell-based, Huh7 psiCHECK-miR122, cherry-pick, dose response (AID 652053)
Conditions: Huh7 psiCHECK-miR122 Renilla luciferase reporter, 48 h; series mostly up to 35 µM; activation (miR-122 inhibition): at the top concentration

Structure (SMILES) | activation (miR-122 inhibition)
C/C=C/c1ccc([C@H]2[C@@H](CO)N(c3nc(CC)cs3)[C@H]2CNC(C)C)cc1 | 9.8% [at 30 µM] (inactive)
Cc1cc(C)cc(NC2=NC3(CCCCC3)N=C(N)N2)c1 | 14.3% (inactive)
C/C=C/c1ccc([C@H]2[C@H](CO)N(c3nc(CC)cs3)[C@H]2CNC(C)C)cc1 | 9.1% (inactive)
Cc1cc(N/N=C/c2ccc(O)c(C)c2O)nc(-c2ccccc2O)n1 | -28.8% (inactive)
CCC(=O)Nc1ccc(C(=O)Nc2cccc(C)n2)cc1 | -4.08% (inactive)
C[C@@H]1CN([C@@H](C)CO)C(=O)Cc2cc(NC(=O)Nc3cccc4ccccc34)ccc2O[C@@H]1CN(C)C(=O)NC1CCCCC1 | 16.7% [at 30 µM] (inactive)
C[C@H](CO)N1C[C@H](C)[C@H](CN(C)C(=O)NC2CCCCC2)Oc2ccc(NC(=O)Nc3cccc4ccccc34)cc2CC1=O | -11.8% (inactive)
CC(C)NC(=O)Nc1ccc2c(c1)CC(=O)N([C@H](C)CO)C[C@@H](C)[C@@H](CN(C)Cc1ccc(Oc3ccccc3)cc1)O2 | -16% (inactive)
C[C@H](CO)N1C[C@H](C)[C@@H](CN(C)Cc2ccncc2)Oc2ccc(NC(=O)Nc3cccc4ccccc34)cc2CC1=O | 27.8% (inactive)
COc1cccc(C(=O)Nc2cc([N+](=O)[O-])ccc2N2CCN(C)CC2)c1 | 7.85% (inactive)
COc1ccc(NC(C)=O)cc1NC(C)C(=O)Nc1cc(C(F)(F)F)ccc1N1CCOCC1 (stereo unspecified) | -5.66% (inactive)
Cc1nc2ccccc2n1S(=O)(=O)c1ccc(F)cc1 | -4.04% (inactive)
CC(C)n1c(/C=C/c2ccccc2)nc2ccccc21 | 14% (inactive)
COc1ccc(S(=O)(=O)Nc2ccc3c(c2)COC3=O)cc1OC | 9.2% (inactive)
CC(=O)N1[C@H](CO)[C@H](c2ccc(C3=CCCCC3)cc2)[C@@H]1CNC(=O)CN(C)C | 24.4% (inactive)
Cc1ccc(C)c(CSc2nnc(-c3cccnc3)o2)c1 | 10.5% (inactive)
COc1ccc(OC)c(Nc2cc(C)nc3nc(C)nn23)c1 | 6.54% (inactive)
Cc1cc(OCC(O)CN2CCOCC2)cc(C)c1Cl (stereo unspecified) | -7.28% (inactive)
O=C(Nc1cccc([N+](=O)[O-])c1)c1ccc(CSc2ccccc2)cc1 | -5.05% (inactive)
Fc1ccc(-n2nnc(-c3nccs3)n2)cc1 | 9.99% (inactive)
CCc1nc2sc3c(c2c(=O)n1NC(=O)CCl)CCCC3 | -23.5% (inactive)
COc1ccc(CN(C)C[C@@H]2OCCCC[C@@H](C)Oc3ccc(NC(=O)c4ccccc4)cc3C(=O)N([C@H](C)CO)C[C@@H]2C)cc1 | 26.6% (inactive)

Structure (SMILES) | activation (miR-122 inhibition)
COc1cccc(N2CCN(C(=S)Nc3cccc(C)c3)CC2)c1 | -9.75% (inactive)
C/C=C/c1ccc([C@@H]2[C@@H](CO)N(c3nc(CC)cs3)[C@@H]2CNC(C)C)cc1 | -14.1% (inactive)
COc1ccc(CNC(=O)C(c2ccco2)N(C(=O)c2csnn2)c2cccc(C)c2C)cc1 (stereo unspecified) | 14% (inactive)
O=C(Oc1ccc(C(=S)N2CCOCC2)cc1)c1ccc(F)cc1 | -4.16% (inactive)
O=C(Oc1ccc(C(=S)N2CCOCC2)cc1)c1ccccc1F | -11.9% (inactive)
O=C(Oc1ccc(C(=S)N2CCOCC2)cc1)c1ccccc1 | -1.54% (inactive)
COc1cc(C(=S)N2CCOCC2)cc(OC)c1OC(=O)c1ccc(F)cc1 | 2.77% (inactive)
CCOC(=O)c1ccc(NS(=O)(=O)c2ccc3[nH]c(=O)[nH]c3c2)cc1 | 15.1% (inactive)
CCCNC(=O)NC[C@H]1[C@H](c2ccc(C3=CCCC3)cc2)[C@H](CO)N1C(=O)CC | 4.17% (inactive)
CCCNC(=O)NC[C@@H]1[C@H](c2ccc(C3=CCCC3)cc2)[C@H](CO)N1C(=O)CC | -2.66% (inactive)
CCCNC(=O)NC[C@H]1[C@@H](c2ccc(C3=CCCC3)cc2)[C@H](CO)N1C(=O)CC | 22.9% (inactive)
CC(=O)N1[C@H](CO)[C@@H](c2ccc(C3=CCCCC3)cc2)[C@@H]1CNC(=O)CN(C)C | 2.05% (inactive)
CCCNC(=O)NC[C@@H]1[C@H](c2ccc(C3=CCCC3)cc2)[C@@H](CO)N1C(=O)CC | -9.1% [at 30 µM] (inactive)
CCC(=O)N1[C@H](CNC(=O)CN(C)C)[C@@H](c2ccc(C3=CCCC3)cc2)[C@@H]1CO | 7% (inactive)
CCCNC(=O)NC[C@H]1[C@H](c2ccc(C3=CCCC3)cc2)[C@@H](CO)N1C(=O)CC | 18.1% (inactive)
CCCNC(=O)NC[C@H]1[C@@H](c2ccc(C3=CCCC3)cc2)[C@@H](CO)N1C(C)=O | 56.5% (inactive)
CN(C)Cc1cccc(-c2ccccc2)c1O | 17.8% (inactive)
O=S(=O)(Nc1ccncc1)c1ccc(Cl)cc1 | -7.92% (inactive)
COc1cc(OC)c2c(-c3cccc(-c4ccc(O)cc4)c3)cc(=O)oc2c1 | 5.68% (inactive)
COc1cc(OC)c2c(-c3cccc(-c4ccc(N(C)C)cc4)c3)cc(=O)oc2c1 | 32.1% (inactive)
COc1ccc(-c2cccc(-c3cc(=O)oc4cc(OC)cc(OC)c34)c2)cc1 | 8.47% (inactive)
Cc1cc(C(=O)N2CCc3ccccc32)n(-c2ccccc2)n1 | 15.6% (inactive)

Structure (SMILES) | activation (miR-122 inhibition)
CC(C)n1cc(NC(=O)c2cc(-c3ccccc3)on2)cn1 | -6.08% (inactive)
C/C(=N\NC(=O)c1cc(-c2cccs2)nc2ccccc12)c1ccccn1 | -5.64% (inactive)
O=C(C[C@@H]1CC[C@H]2[C@@H](COC[C@@H](O)CN2C(=O)C2CCCC2)O1)NCc1ccncc1 | -14.2% (inactive)
O=C(COc1ccccc1F)c1ccc(O)cc1O | 15.5% (inactive)
Cc1c(C(=O)N(C)CCC#N)oc2ccc(S(=O)(=O)N3CCOCC3)cc12 | -3.44% (inactive)
COc1ccccc1N1CCN(S(=O)(=O)c2ccc(F)cc2)CC1 | -3.23% (inactive)
COc1ccc(NC(=O)N(C)C[C@H]2Oc3ccc(NC(=O)Nc4ccc(C(F)(F)F)cc4)cc3CC(=O)N([C@H](C)CO)C[C@H]2C)cc1 | 16% [at 30 µM] (inactive)
COc1ccc(NC(=O)N(C)C[C@H]2Oc3ccc(NC(=O)Nc4ccc(C(F)(F)F)cc4)cc3CC(=O)N([C@@H](C)CO)C[C@H]2C)cc1 | 37.5% (inactive)
C[C@@H]1CN([C@@H](C)CO)C(=O)c2cc(NC(=O)CCC(F)(F)F)ccc2O[C@@H]1CN(C)C(=O)Nc1ccc2c(c1)OCO2 | -9% (inactive)
COc1ccc(NC(=O)N(C)C[C@H]2Oc3ccc(NC(=O)Nc4ccc(C(F)(F)F)cc4)cc3CC(=O)N([C@H](C)CO)C[C@@H]2C)cc1 | -1.37% (inactive)
COc1ccc(NC(=O)N(C)C[C@@H]2Oc3ccc(NC(=O)Nc4ccc(C(F)(F)F)cc4)cc3CC(=O)N([C@H](C)CO)C[C@@H]2C)cc1 | 8.26% (inactive)
COc1ccc(NC(=O)N(C)C[C@@H]2Oc3ccc(NC(=O)Nc4ccc(C(F)(F)F)cc4)cc3CC(=O)N([C@@H](C)CO)C[C@H]2C)cc1 | -1.45% [at 30 µM] (inactive)
Cc1ccc(S(=O)(=O)N(C)C[C@@H]2Oc3ccc(NC(=O)Nc4ccc(C(F)(F)F)cc4)cc3CC(=O)N([C@@H](C)CO)C[C@@H]2C)cc1 | -7.06% (inactive)
Cc1ccc(S(=O)(=O)N(C)C[C@@H]2Oc3ccc(NC(=O)Nc4ccc(C(F)(F)F)cc4)cc3CC(=O)N([C@H](C)CO)C[C@@H]2C)cc1 | 12.7% (inactive)
COc1ccc(NC(=O)N(C)C[C@H]2Oc3ccc(NC(=O)Nc4ccc(C(F)(F)F)cc4)cc3CC(=O)N([C@@H](C)CO)C[C@@H]2C)cc1 | 2.76% [at 30 µM] (inactive)
COc1ccc(NC(=O)N(C)C[C@@H]2Oc3ccc(NC(=O)Nc4ccc(C(F)(F)F)cc4)cc3CC(=O)N([C@H](C)CO)C[C@H]2C)cc1 | 4.93% (inactive)
CSC(=S)NCc1cccnc1 | 33.8% (inactive)
Cc1ccc(NC(=O)N(C2=NCC(C)S2)c2ccccc2)cc1 (stereo unspecified) | 7.27% (inactive)
Cc1ccc(SC(C)C(=O)NCCC2=CCCCC2)cc1 (stereo unspecified) | 0.132% (inactive)
Cn1c(=O)c2cc(S(=O)(=O)NCCC(=O)NCCC3=CCCCC3)ccc2n(C)c1=O | -7.18% (inactive)
Cc1ccc(-c2nnc(SCc3ccc(C#N)cc3)n2Cc2ccco2)cc1 | 25.7% (inactive)
COc1ccc(OC)c(-n2cc3c(=O)n(C)c(=O)n(C)c3c2)c1 | 22.8% (inactive)

Structure (SMILES) | activation (miR-122 inhibition)
CC(C)c1cc(C(=O)N/N=C/C(Br)=C/c2ccccc2)n[nH]1 | 38% (inactive)
O=C(Nc1nc2c(s1)CCc1ccccc1-2)c1ccco1 | 33% (inactive)
CCc1nc2ccc(C(=O)N3CCN(C(=O)c4ccco4)CC3)cn2c1N(C)C(=O)COc1ccccc1 | -12.7% (inactive)
Cc1ccc(NC(=O)COc2ccc(Br)cc2CO)cc1 | -3.88% (inactive)
CC(=O)N1[C@H](CNC(=O)CN(C)C)[C@H](c2ccc(C3=CCCCC3)cc2)[C@@H]1CO | 0% (inactive)
CC(=O)N(C)C[C@@H]1[C@@H](c2ccc(-c3cccnc3)cc2)[C@H](CO)N1C(=O)C1CC1 | -1.89% (inactive)
CC(=O)N(C)C[C@H]1[C@H](c2ccc(-c3cccnc3)cc2)[C@@H](CO)N1C(=O)C1CC1 | 4.37% (inactive)
CN1[C@H](CO)[C@@H]2c3ccccc3N(C(=O)c3ccc(F)cc3)C[C@@H]21 | 15.8% [at 30 µM] (inactive)
O=C(c1ccc(F)cc1)N1C[C@H]2[C@@H](c3ccccc31)[C@H](CO)N2C(=O)c1ccc(F)cc1 | 12.4% (inactive)
O=C(Nc1ccccc1F)N1C[C@@H]2[C@H](c3ccccc31)[C@H](CO)N2C(=O)c1ccc(F)cc1 | 24.2% [at 30 µM] (inactive)
CC(=O)N1C[C@H]2[C@@H](c3ccccc31)[C@@H](CO)N2C(=O)c1ccc(F)cc1 | -1.27% (inactive)
CC(=O)N1[C@H](CO)[C@@H]2c3ccccc3N(C(=O)c3ccc(F)cc3)C[C@@H]21 | 16.7% (inactive)
O=C(Nc1ccccc1F)N1C[C@H]2[C@@H](c3ccccc31)[C@H](CO)N2C(=O)c1ccc(F)cc1 | 15.8% (inactive)
O=C(Nc1ccccc1F)N1C[C@@H]2[C@H](c3ccccc31)[C@@H](CO)N2C(=O)c1ccc(F)cc1 | 17% (inactive)
CC(C)C(=O)Nc1ccc2c(c1)C(=O)N(C)[C@@H]1CC[C@H](CC(=O)NCc3cccc(F)c3)O[C@@H]1CO2 | 8.41% (inactive)
CN1C(=O)c2cc(NC(=O)C3CC3)ccc2OC[C@H]2O[C@H](CC(=O)NCc3cccc(F)c3)CC[C@H]21 | -7.82% (inactive)
CC(C)C(=O)Nc1ccc2c(c1)C(=O)N(C)[C@@H]1CC[C@@H](CC(=O)NCc3cccc(F)c3)O[C@H]1CO2 | -10.4% (inactive)
Cc1ccc2c(CN3CCCc4ccccc43)cc(=O)oc2c1C | -5.95% (inactive)
CNC[C@H]1Oc2c(NC(=O)C3CCOCC3)cccc2C(=O)N([C@H](C)CO)C[C@@H]1C | -3.4% (inactive)
C[C@H](CO)N1C[C@H](C)[C@@H](CN(C)Cc2ccncc2)Oc2c(NC(=O)C3CCOCC3)cccc2C1=O | 9.97% (inactive)

From PubChem BioAssay AID652053 (Broad Institute, 2013)
